# Measurements taken from PubChem BioAssay (NCATS).
# Unmarked numbers belong to inactive results. Results filed as inconclusive are left out. Entries that show only a call come without a potency. Active and inactive are the calls of the source. Unless noted, calls follow the shape of the dose curve; as a rule, active = well fitted curve in the direction sought with a large enough effect; inconclusive = small, poorly fitted or top-dose-only effect, or another doubt; inactive = no such curve, though single readings can be large; an effect the other way counts as inactive or inconclusive.
# Tests used:
# Es-2 = experiment: Primary qHTS to identify gynecologic anti-cancer compounds using libraries of approved drugs and bioactive compounds (AID 1345084); settings: Gynecologic cancer cell panel viability, ATPlite luminescence, 48 h; series mostly up to 57.5 µM; also: nearly all actives have a fitted effect of over 55% in size; also: potency is read from the fitted curve at half-maximal effect
# How it was run: (§1)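 Measured: luminescence after ATPlite addition (15 min, RT). Exposure: 48 h, 37 C, 5% CO2.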
# HeLa = experiment: as above; settings: Gynecologic cancer cell panel viability, ATPlite luminescence, 48 h; series mostly up to 57.5 µM
# How it was run: as §1
# Hek293T = experiment: as above; settings: Gynecologic cancer cell panel viability, ATPlite luminescence, 48 h, control line for the selectivity index; series mostly up to 57.5 µM
# How it was run: as §1
# JEG-3 = experiment: as above; settings: Gynecologic cancer cell panel viability, ATPlite luminescence, 48 h; series mostly up to 57.5 µM
# How it was run: as §1
# OV90 = experiment: as above; settings: Gynecologic cancer cell panel viability, ATPlite luminescence, 48 h; series mostly up to 57.5 µM
# How it was run: as §1
# PA-1 = experiment: as above; settings: Gynecologic cancer cell panel viability, ATPlite luminescence, 48 h; series mostly up to 57.5 µM
# How it was run: as §1
# Tov-21-G = experiment: as above; settings: Gynecologic cancer cell panel viability, ATPlite luminescence, 48 h; series mostly up to 57.5 µM
# How it was run: as §1
# Tov112D = experiment: as above; settings: Gynecologic cancer cell panel viability, ATPlite luminescence, 48 h; series mostly up to 57.5 µM
# How it was run: as §1
# [1] = Drug repurposing screens with cells derived from glioblastoma tumor samples (AID 1345199); settings: GBM patient neurospheres viability, ATP luminescence, 48 h; also: nearly all actives have a fitted effect of over 40% in size; also: potency is read from the fitted curve at half-maximal effect
# How it was run: (§2)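 Four patient lines of CD133+ GBM neurospheres were screened at several concentrations; hits were retested in those lines plus three slower-growing GBM lines, using 48-hour treatment and ATP-based viability.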
# astro = experiment: as above; settings: viability, ATP luminescence, 48 h; series mostly up to 45.9 µM
# How it was run: as §2
# SKOV3 = experiment: Primary qHTS to identify gynecologic anti-cancer compounds using libraries of approved drugs and bioactive compounds (AID 1345084); settings: Gynecologic cancer cell panel viability, ATPlite luminescence, 48 h; series mostly up to 57.5 µM; also: nearly all actives have a fitted effect of over 55% in size; also: potency is read from the fitted curve at half-maximal effect
# How it was run: as §1
# [2] = target: Nuclear receptor subfamily 1 group I member 2 (Rattus norvegicus) (UniProt Q9R1A7); experiment: qHTS assay for small molecule activators of the rat pregnane X receptor (rPXR) signaling pathway (AID 651751; call rule not given here); settings: rPXR reporter cells, luciferase (One-Glo), 24 h
# [3] = qHTS assay for small molecule activators of the human pregnane X receptor (PXR) signaling pathway (AID 720659; call rule not given here)
# [4] = at 20 µM (top of the series), tumour line C
# [5] = at 45.9 µM (top of the series), tumour line B
# [6] = at 45.9 µM (top of the series), tumour line D
# [7] = at 46.1 µM (top of the series), tumour line C
# [8] = at 46 µM (top of the series), tumour line A
# Sequence of Nuclear receptor subfamily 1 group I member 2 (Rattus norvegicus) (Q9R1A7 whole entry, looked up): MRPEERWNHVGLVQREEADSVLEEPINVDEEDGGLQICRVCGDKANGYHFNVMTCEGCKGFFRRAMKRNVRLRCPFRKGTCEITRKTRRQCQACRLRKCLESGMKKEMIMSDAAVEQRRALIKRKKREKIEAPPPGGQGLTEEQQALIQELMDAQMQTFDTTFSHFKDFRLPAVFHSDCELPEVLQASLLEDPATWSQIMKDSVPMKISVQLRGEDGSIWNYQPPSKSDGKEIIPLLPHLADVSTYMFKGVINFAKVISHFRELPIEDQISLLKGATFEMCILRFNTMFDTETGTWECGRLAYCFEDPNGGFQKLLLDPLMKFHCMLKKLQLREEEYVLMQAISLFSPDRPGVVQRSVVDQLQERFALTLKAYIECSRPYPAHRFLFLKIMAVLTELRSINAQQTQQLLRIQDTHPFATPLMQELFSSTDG
Compound,Potency (Es-2),Potency (HeLa),Potency (Hek293T),Potency (JEG-3),Potency (OV90),Potency (PA-1),Potency (Tov-21-G),Potency (Tov112D),"activity, negative = cell killing [1, 4]","activity, negative = cell killing ([1]; at 21.2 µM (top of the series), tumour line B)","activity, negative = cell killing ([1]; at 21.2 µM (top of the series), tumour line D)",Potency (astro),Potency (SKOV3),"activity, negative = cell killing [1, 5]","activity, negative = cell killing [1, 6]","activity, negative = cell killing [1, 7]",max response [2],outcome [3],"activity, negative = cell killing [1, 8]",Potency ([1]; tumour line A)
CN(C)CCOC(=O)COc1ccc(Cl)cc1,inactive,inactive,inactive,inactive,inactive,inactive,inactive,inactive,-19.3%,-11.3%,-14.6%,inactive,–,–,–,–,–,–,–,–
O=C(O)CCCCCCCC(=O)O,inactive,inactive,inactive,inactive,inactive,inactive,inactive,inactive,–,–,–,–,inactive,-8.57%,-5.03%,-6.63%,-2.29%,inactive,–,–
CC(C)(C)NCC(O)c1cc(O)cc(O)c1 (configuration not stated),inactive,inactive,inactive,inactive,–,inactive,inactive,inactive,–,–,–,inactive,inactive,0.586%,-16.8%,-15.7%,–,–,-15.6%,–
CCCCCCCC/C=C\CCCCCCCC(=O)NCc1ccc(O)c(OC)c1,inactive,inactive,inactive,inactive,inactive,–,–,inactive,–,–,–,inactive,inactive,–,–,–,–,–,–,–
CN(C(=O)CCCOc1ccc2[nH]c(=O)ccc2c1)C1CCCCC1,inactive,inactive,inactive,inactive,inactive,–,inactive,inactive,–,–,–,inactive,–,-16.8%,–,–,–,–,–,11.2 µM (active)
Cc1nnc(SCC2=C(C(=O)O)N3C(=O)[C@@H](NC(=O)Cn4cnnn4)[C@H]3SC2)s1,inactive,inactive,inactive,inactive,inactive,inactive,inactive,inactive,–,–,–,inactive,inactive,-10.7%,-8.75%,-9.01%,–,–,–,–
CCCCNc1ccc(C(=O)OCCN(C)C)cc1,inactive,inactive,inactive,inactive,inactive,inactive,inactive,inactive,-9.33%,–,–,inactive,inactive,–,–,–,–,–,–,14.1 µM (active)
C[C@]12CCC(=O)C=C1CC[C@@H]1[C@@H]2C(=O)C[C@@]2(C)[C@H]1CC[C@]2(O)C(=O)CO,inactive,inactive,inactive,inactive,inactive,–,inactive,inactive,–,–,–,inactive,inactive,-3.67%,-5.79%,4.73%,–,–,-18.4%,–
CN=C(NC#N)NCCSCc1nc[nH]c1C,inactive,inactive,inactive,inactive,inactive,inactive,inactive,inactive,–,–,–,–,inactive,-8.34%,-15.2%,-4.17%,5.73%,–,-11.7%,–
CO[C@@]1(NC(=O)CSCC#N)C(=O)N2C(C(=O)O)=C(CSc3nnnn3C)CS[C@@H]21,inactive,inactive,inactive,inactive,inactive,inactive,inactive,inactive,–,–,–,inactive,inactive,-13.1%,-14.3%,–,–,–,-28.8%,–
CN/C(=C\[N+](=O)[O-])NCCSCc1ccc(CN(C)C)o1,inactive,inactive,inactive,inactive,14.1 µM (active),inactive,–,inactive,–,–,–,inactive,–,–,–,-1.34%,–,–,–,–
CCn1ccnc1CC1COc2ccccc2O1 (configuration not stated),inactive,inactive,inactive,inactive,inactive,inactive,inactive,inactive,–,–,–,inactive,inactive,-17.6%,-4.46%,-8.32%,–,–,–,–
COc1ccc(CN(CCN(C)C)c2ccccn2)cc1,inactive,inactive,inactive,inactive,inactive,inactive,inactive,inactive,–,–,–,–,inactive,-3.6%,–,-2.37%,7.02%,–,–,35.5 µM (active)
CC(=O)Nc1nnc(S(N)(=O)=O)s1,inactive,inactive,inactive,inactive,inactive,inactive,inactive,inactive,–,–,–,inactive,–,-5.69%,0.278%,-27.5%,0.356%,inactive,1.18%,–
Fc1ccc(C(c2ccc(F)cc2)N2CCN(C/C=C/c3ccccc3)CC2)cc1,inactive,inactive,inactive,inactive,–,inactive,inactive,inactive,–,–,–,–,inactive,–,–,–,–,–,–,–
CCN1CCC[C@H]1CNC(=O)c1c(O)c(Cl)cc(Cl)c1OC,inactive,inactive,inactive,inactive,inactive,inactive,inactive,inactive,–,–,–,inactive,–,-11.9%,3.21%,9.16%,–,–,–,–
